D2 PAM-1 – potentiates the human D2 dopamine receptor allosterically | potentiation, % (test concentration not listed) | P14416 | DiscoveRx D2 beta-arrestin cells, luminescence, 90 min; 100% = 57 uM dopamine signal | 0.23% of 360,000 active; in the data active = potentiation above about 50%; inconclusive = mostly about 30% to 49%
Target sequence (P14416 whole entry, looked up): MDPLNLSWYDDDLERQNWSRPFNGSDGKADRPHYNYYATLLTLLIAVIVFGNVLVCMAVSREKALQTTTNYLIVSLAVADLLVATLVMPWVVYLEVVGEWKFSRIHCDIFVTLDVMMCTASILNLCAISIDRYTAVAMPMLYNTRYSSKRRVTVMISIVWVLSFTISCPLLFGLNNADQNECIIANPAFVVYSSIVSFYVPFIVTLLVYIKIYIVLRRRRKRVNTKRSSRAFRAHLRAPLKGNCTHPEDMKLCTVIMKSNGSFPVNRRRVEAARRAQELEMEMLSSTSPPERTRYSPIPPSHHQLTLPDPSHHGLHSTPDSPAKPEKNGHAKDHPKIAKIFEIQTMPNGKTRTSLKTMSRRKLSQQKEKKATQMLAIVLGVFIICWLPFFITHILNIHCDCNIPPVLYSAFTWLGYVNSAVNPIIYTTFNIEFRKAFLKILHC
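PathHunter D2 cells, attached overnight at 37 deg C, received compound in DMSO plus dopamine at EC20 (50 nM final) for 90 min at 37 deg C. Beta-arrestin recruitment was read as luminescence after 1 h with detection reagent at ambient temperature.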
D2 PAM-2 – positively modulates the human D2 dopamine receptor allosterically. P14416. HEK293 T-REx D2, calcium flux, EC20 dopamine potentiation. potentiation, % at 10 µM. 0.34% of 340,000 active;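 active = potentiation over 3 SD above the plate norm, cut at about 30% in these data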
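Tetracycline-induced HEK293 T-REx cells force-coupled to calcium signalling expressed D2; compounds were pin-added after a 10 s baseline, read kinetically 180 s, then an EC20 dopamine challenge followed with a further 180 s calcium read.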
D2 ag-1 – agonists of human D2 dopamine receptor (beta-arrestin); P14416; DiscoveRx PathHunter D2 beta-arrestin, luminescence, 90 min; 100% = 57 uM dopamine signal; activation, % (concentration not given with the values); 0.084% of 360,000 active; AID 624465; in the data active = activation above about 40%; inconclusive = between about 15% and that limit
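Agonist mode: compounds alone added to overnight-plated D2 PathHunter cells for 90 min at 37 C, with 57 uM final dopamine (EC100) defining full response. Beta-arrestin recruitment detected by chemiluminescent reagent, read after 1 h at ambient temperature.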
D2 ag-2 – D2 dopamine receptor (human) agonism | P14416 | HEK293 T-REx D2 cells, calcium flux agonist mode | 0.53% of 340,000 active | AID 485358 | activation, % at 2 µM;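 active = activation over 3 SD above normal in the single-dose calcium agonist read, cut at about 30% in these data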
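HEK293 Trex D2 cells, tetracycline-induced, o/n 30 C 5% CO2; no-wash Ca dye, RT 30–90 min; 10-cycle baseline, 23 nl cpd added, kinetic Ca read 180 s; agonist hits = positive Ca response.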
D2 antag – D2 dopamine receptor (human) antagonism | P14416 | HEK293 TREx D2 cells, calcium flux, dopamine EC80 | inhibition, % at 10 µM | 2% of 340,000 active | AID 485344; in the data active = inhibition above about 30%; inactive = below that, where a call was filed
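Tetracycline-induced HEK293 TREx cells expressing D2 receptor forced-coupled to calcium signalling, loaded with no-wash calcium dye. Compounds added and calcium flux read 180 s, then dopamine added at EC80 and read a further 180 s.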
Large screens that a line does not name were inactive. A selection: hits, their analogues and other compounds. The true share with any hit is near 2.4%.

O=C(CCN1CCN(CCO)CC1)Nc1ccc(OCc2ccccc2)cc1	none
Nc1nc2c(s1)CCc1c-2cnn1-c1ccccc1	D2 ag-1 40
COc1ccccc1N(CC(O)Cn1ccnc1C)S(=O)(=O)c1ccc(C)cc1 (centres undefined)	D2 antag 67
Cc1ccc(-c2c3c(nc4sc(C(N)=O)c(N)c24)CCCC3)o1	D2 ag-2 31
CCc1ccc(NC(=O)c2cc(-c3ccco3)on2)cc1	D2 PAM-2 52.8
CN(C)C(=O)c1ccc2c(c1[N+](=O)[O-])C(=O)c1ccccc1C2=O	D2 PAM-1 68.3, D2 ag-1 inconclusive (no result: D2 PAM-2, D2 ag-2, D2 antag)
COc1cc(C(=O)Nc2ccc(C)cc2C(NCC(=O)NN)c2ccccc2)cc(OC)c1OC (centres undefined)	none
COCCSc1ccccc1C(=O)NCCCn1ccnc1	D2 antag 39
Cc1cccc(NS(=O)(=O)Cc2ccccc2)n1	none
CN1C(=O)c2ccc(NC(=O)c3c(C(=O)O)cccc3[N+](=O)[O-])cc2C1=O	D2 antag 34
CCC(C)NC(=O)c1cccc(OCc2c(C)noc2C)c1 (centres undefined)	none
CCCN1C(=O)c2cccc3c(N4CCCCC4)ccc(c23)C1=O	none
CCOC(=O)N1CC=C2C(C#N)=C(N)C(C#N)(C#N)[C@H](c3cccs3)C2C1 (some centres undefined)	D2 PAM-2 72
CC(=O)c1cccc(NC(=O)CC2SC(N3CCCCC3)=NC2=O)c1 (centres undefined)	D2 antag 45
COCCn1c(C)cc(/C=C2/SC(=O)N(CC(=O)N3CCCC3)C2=O)c1C	D2 antag 34
Cc1cc(C)nc(-n2nc(C)cc2NC(=O)c2cc3ccccc3oc2=O)n1	none (no result: D2 PAM-2, D2 ag-2, D2 antag)
CN1CCN(CCCN2c3ccccc3Sc3ccc(Cl)cc32)CC1	D2 antag 72 (no result: D2 PAM-1, D2 PAM-2, D2 ag-1, D2 ag-2)
Cc1ccc(-c2csc(N/N=C/c3ccco3)n2)c(C)c1	D2 PAM-1 56
COc1ccc(-c2coc3c(C(=O)NCc4ccccc4)cccc23)c(C)c1	none (no result: D2 PAM-2, D2 ag-2, D2 antag)
O=C(NCc1cccc(Cl)c1)c1ccc2nc(N3CCOCC3)sc2c1	none
Cc1cc(-c2ccccc2)c2c3c(cn2n1)c(=O)n(C)c(=O)n3C	none (no result: D2 PAM-2)
CC1Cc2ccccc2N1C(=O)CSc1nnc2n1C(C)(C)Cc1ccccc1-2 (centres undefined)	D2 PAM-2 34
CCCNC(=O)NCCc1c(C)[nH]c2ccccc12	none
Cc1ccccc1C(=O)NC1CC2CCCC(C1)N2Cc1ccccc1 (centres undefined)	D2 antag 71
O=C(COC(=O)/C=C/c1ccccc1)Nc1ccccc1Br	D2 antag 40
C=CC[N+](C)(C)C/C(Cl)=C(\Cl)c1ccccc1	none
O=C(O)CCN1C(=O)c2ccc(NC(=O)CSc3ccc(Cl)cc3)cc2C1=O	none
COCCn1c(SCCN2CCOCC2)nc2c1c(=O)[nH]c(=O)n2C	none
COc1cc(CN2CCN(C(=O)CC(C)C)CC2)cc(OC)c1OC	none
c1ccc2c(C3OCC4(CCCC4)CO3)cccc2c1	none (no result: D2 PAM-2, D2 ag-2, D2 antag)
Nc1ccc(N(CCO)CCO)cc1	D2 PAM-1 64, D2 ag-1 inconclusive
CCN(Cc1ccccc1)C(=O)CC1Oc2ccccc2NC1=O (centres undefined)	none
COc1ccc(CCNC(=O)c2cc3sc(Cl)cc3n2C)cc1OC	D2 antag 63
Nc1c(C(=O)N2CCOCC2)sc2nc3c(cc12)CCCC3	D2 PAM-2 33
CCOc1ccccc1N1C(=O)CC(Sc2ncccc2C(=O)O)C1=O (centres undefined)	D2 antag 35.6
CC(=O)c1sc2nsc(SCCN3CCOCC3)c2c1N	none
O=C(O)COc1ccccc1/C=C1\SC(=S)N(NC(=O)c2ccccc2O)C1=O	none
CCc1ccc(CNC(=O)c2ccc(OC)c(OC3CCN(C(C)C)CC3)c2)nc1	D2 antag 42.0
CCOC(=O)c1cc(C)nc(SC)c1C#N	D2 antag 31
COc1cc(NC(=O)COc2ccc(F)cc2)nc(OC)n1	none
O=C(NCc1ccccc1C(F)(F)F)C1CC(c2cccc(F)c2)=NO1 (centres undefined)	D2 antag 42
CSc1nc2ccc(NC(=O)c3cccs3)cc2s1	none (no result: D2 PAM-2, D2 ag-2, D2 antag)
CC(=O)N1c2ccc(S(=O)(=O)N(C)CC(=O)NCc3ccccc3)cc2CC1C (centres undefined)	none
O=C(O)C1CCCCC1C(=O)Nc1ccccn1 (centres undefined)	D2 antag 41
Clc1ccc(CN2CCC(Cc3ccccc3)CC2)cc1	D2 antag 48
Cc1ccc(NC(=O)C(C)Sc2nc(-c3ccccc3)cc(=O)[nH]2)cc1 (centres undefined)	D2 antag 36.5
Cc1cccc(C)c1OCC(=O)NNC(=O)CCNC(=O)c1ccc(Br)cc1	D2 PAM-1 64
O=C(Nc1nc(-c2ccccn2)cs1)c1ccc(F)c(S(=O)(=O)N2CCOCC2)c1	none
COc1ccccc1N1CCN(C(=O)c2ccc(CS(=O)(=O)c3ccccc3OC)o2)CC1	D2 PAM-2 47
Cc1ccc(-c2csc3nc4cc(C(N)=O)ccc4c(=O)n23)cc1	none
CC(C)C(NC(=O)CN(c1cccc(F)c1)S(C)(=O)=O)C(C)C	D2 antag 39
CCOCCn1c(CN2CCC(C)CC2)nc2c1c(=O)n(C)c(=O)n2C	none (no result: D2 PAM-1, D2 ag-1)
CCOc1ccc(S(=O)(=O)Nc2cc(S(=O)(=O)N(CC)CC)ccc2N2CCCC2)cc1	none
O=C(NCC1CCCO1)c1cc(S(=O)(=O)Nc2ccc(Br)cc2)ccc1Cl (centres undefined)	D2 antag 53
COC(=O)c1[nH]c2c(c1C)C(=O)CC(c1ccc(C)cc1)C2 (centres undefined)	D2 antag 32
CN(C)[C@@H]1CCC[C@H]1OC(=O)C(c1ccccc1)c1ccccc1	D2 antag 47
COCCNC(=O)c1ccc(CS(=O)(=O)c2ccccc2OC)o1	none
CCOc1ccc(N2CC(C(=O)NCc3ccc4c(c3)OCO4)CC2=O)cc1 (centres undefined)	D2 antag 36
CCN(CC(=O)NCc1ccc(Cl)cc1)C(=O)COc1cccc(C(F)(F)F)c1	none
N[C@@H](Cc1ccc(O)c(I)c1)C(=O)O	none (no result: D2 PAM-1, D2 ag-1)
COc1ccccc1N1CCN(CCCN2CC(=O)N3CCCCC3C2=O)CC1 (centres undefined)	none (no result: D2 PAM-2, D2 ag-2, D2 antag)
O=C(Nc1ccc(F)c(Cl)c1)c1ccc2nc([C@@H]3O[C@H](CO)[C@H](O)[C@H](O)[C@H]3O)[nH]c2c1	none (no result: D2 PAM-2, D2 ag-2, D2 antag)
CC(=O)Nc1ccc(OC(=O)c2ccc(Cl)cc2)cc1	D2 antag 33
COc1ccc(CN2C3CCCC2CC(NC(=O)Nc2cccc(C)c2)C3)cc1 (centres undefined)	none
Cc1cccn2c(CNC3CCCc4ccccc43)c(C(=O)N3CCOCC3)nc12 (centres undefined)	none
Cc1ccc2c(c1)C(=O)CC1(CCCCCC1)O2	none
CC(=O)Nc1ccccc1/C=C/c1ccc2c(C)ccc(O)c2n1	D2 antag 33
